# Experimental data from publication PMC5540273 (PLoS ONE, 2017).
# Tested on: MAP3K3
# Settings: concentration: 1 μM, replicates: in singlicate; n = 1
# 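Note: KINOMEscan kinase panel screen.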
row,SMILES,%Inh
1,COC(=O)C(Cc1ccccc1)NC(=O)NC1CCN(c2ccnc(Nc3ccc(F)cc3)n2)C1 (centres unmarked) [GSK1379714],0%
2,CSc1ccc(-c2nc3n(c2-c2ccncc2)CCC3)cc1 [SKF-105561],0%
3,COc1ccc(Nc2nccc(N3CCC(NC(=O)c4cc5ccccc5s4)C3)n2)cc1 (centres unmarked) [GSK1379738],0%
4,Cc1ccc(NC(=O)Nc2ccc(Cl)cc2)cc1-c1ccc(C(=O)Nc2ccncc2)cc1 [GSK1398472],0%
5,CC(C)c1ccc(O)cc1Nc1ccnc2ccc(C(F)(F)F)cc12 [GW482059],1%
6,COC(=O)c1cccc(NC(=O)NC2CCN(c3ccnc(Nc4ccc(F)cc4)n3)C2)c1 (centres unmarked) [GSK1379725],0%
7,O=c1cc(N2CCOCC2)nc2n(Cc3ccccc3F)ccn12 [GSK2297428],0%
8,Cc1ccccc1-c1cc(-c2c[nH]nc2-c2ccccn2)ccn1 [GW680061],0%
9,COc1ccc(Nc2nccc(NCCNC(=O)Nc3cc(C)ccc3C)n2)cc1 [GSK1379899],0%
10,FC(F)(F)c1ccccc1-c1cc(-c2c[nH]nc2-c2ccccn2)ccn1 [GW679396],0%
11,Cc1ccccc1Cn1ccn2c(=O)cc(N3CCOCC3)nc12 [GSK2269905],0%
12,Cc1ccc(NC(=O)Nc2ccc(Cl)c(C(F)(F)F)c2)cc1-c1ccc(C(=O)Nc2ccncc2)cc1 [GSK1398470],0%
13,CCc1ccc(-c2ccc3c(c2)-c2n[nH]cc2S(=O)(=O)N3C)cc1,0%
14,CNCc1ccc2nc(NC(=O)c3ccc(C(C)(C)C)cc3)cn2c1,0%
